Compounds with a hit are over-represented: about 15% of the library has one in this group of screens.
RORg inh – inhibitors of mouse ROR gamma transcriptional activity; P51450; Drosophila S2 Gal4-RORgamma UAS-luciferase reporter, 20 h; Potency, µM (series often up to 53.6 µM), for the others: at the highest dose activity change, negative = inhibition, usual class: inhibitors; hit rate 5.4% among 310,000; AID 2551; also: nearly all actives have a fitted effect of over 60% in size
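A Gal4/UAS one-hybrid system in insect cells: metallothionein-promoter Gal4–ROR gamma fusion plus Photinus luciferase reporter. Copper sulfate 700 uM final, 20 hr ambient incubation, luminescent detection after 10 min with reagent.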
ALOX12 inh – inhibitors of human 12S-lipoxygenase ALOX12 | purified 12hLO, xylenol orange hydroperoxide absorbance | Potency, µM (top dose mostly 108 µM), inactives show at the top dose activity change, negative = inhibition, most hits filed as inhibitors | hit rate 1.1% among 580,000 | AID 1671190
Target sequence (P18054 whole entry, looked up): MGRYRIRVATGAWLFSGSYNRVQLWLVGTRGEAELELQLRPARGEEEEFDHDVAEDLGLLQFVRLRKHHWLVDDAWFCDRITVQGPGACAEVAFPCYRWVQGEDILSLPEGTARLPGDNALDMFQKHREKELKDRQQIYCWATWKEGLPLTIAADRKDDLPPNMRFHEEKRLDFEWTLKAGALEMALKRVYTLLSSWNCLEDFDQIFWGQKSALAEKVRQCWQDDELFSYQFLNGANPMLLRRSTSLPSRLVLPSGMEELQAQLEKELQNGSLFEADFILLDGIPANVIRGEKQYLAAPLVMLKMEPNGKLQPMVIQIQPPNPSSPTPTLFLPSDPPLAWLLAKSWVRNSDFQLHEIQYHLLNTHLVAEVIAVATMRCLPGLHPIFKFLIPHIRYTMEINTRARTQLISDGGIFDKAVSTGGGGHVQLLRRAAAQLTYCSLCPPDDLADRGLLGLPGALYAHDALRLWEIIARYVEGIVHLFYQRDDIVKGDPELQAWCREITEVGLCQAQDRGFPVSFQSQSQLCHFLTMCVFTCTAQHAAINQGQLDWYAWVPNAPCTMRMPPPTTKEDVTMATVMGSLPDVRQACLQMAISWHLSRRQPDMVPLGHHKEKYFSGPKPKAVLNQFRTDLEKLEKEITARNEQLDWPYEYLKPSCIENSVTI
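Purified human 12hLO at 150 nM in 25 mM Hepes, 0.01% Triton X-100, pH 7.0, preincubated 15 min at room temperature with compound. Reaction started with 40 uM arachidonic acid, 30 min at room temperature. Hydroperoxide measured by Fe-xylenol orange, 573/405 nm absorbance ratio.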
Gal4-VP16 FLuc – inhibits Gal4-VP16 luciferase reporter, ROR gamma counter-screen | Drosophila S2 Gal4-VP16 UAS-luciferase, luminescence, 20 h | Potency, µM (top dose mostly 53.6 µM), for the others: at the top dose activity, negative = inhibition, usual class: inhibitors | hit rate 3.5% among 310,000 | AID 2546;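 also: Gal4-VP16 expression switched on by copper sulfate through the metallothionein promoter; nearly all actives have a fitted effect of over 50% in size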
DT40 TDP1 no CPT – qHTS for Inhibitors of human tyrosyl-DNA phosphodiesterase 1 (TDP1): qHTS in cells in absence of CPT; DT40 Tdp1-/- hTDP1 cells, no CPT, ATP luminescence, 48 h; Potency, µM (titrated, usually from 46.2 µM), for inactives: at the highest dose activity change, negative = growth inhibition, most hits filed as inhibitors; hit rate 15% among 420,000; also: nearly all actives have a fitted effect of over 55% in size
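Growth of hTDP1-complemented DT40 Tdp1-knockout cells is measured by ATP luminescence after at least 48 hr compound exposure at 37 °C, with DMSO substituting for the 20 nM CPT used in the parallel screen.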
ELG1 DNA repair – inhibitors of ELG1-dependent DNA repair in HEK293T cells; Potency, µM (highest dose often 46.1 µM), inactives show at the highest dose activity change, negative = inhibition, actives largely listed as inhibitors; HEK293T ELG1-luciferase reporter, luminescence, 16 h; DNA damage induced by 5-fluorouridine; hit rate 2.3% among 330,000; also: nearly all actives have a fitted effect of over 55% in size
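Step one: seed 2,000 cells per well. Step two: pin-transfer compound or DMSO alongside 5-fluorouridine. Step three: incubate 16 hr, 37 °C, 5% CO2. Step four: add ONE-Glo, wait 30 min, read luminescence.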
DT40 TDP1 CPT – growth inhibition of DT40 Tdp1-/-;hTDP1 cells with camptothecin (screen for TDP1 inhibitors) | chicken DT40 Tdp1-/-;hTDP1 cells + 20 nM CPT, ATP luminescence, 48 h | AID 686979 | hit rate 12% among 420,000 | Potency, µM (highest dose often 46.2 µM), without a hit: top-dose activity change, negative = growth inhibition, actives largely listed as inhibitors; also: nearly all actives have a fitted effect of over 55% in size
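Chicken DT40 Tdp1-/- cells stably complemented with human TDP1 were seeded at 400 cells/well in medium containing 20 nM camptothecin, exposed to pin-transferred compounds, and grown at 37 °C for at least 48 hr. Viability was read as ATP luminescence.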
Starred values were filed as active, the others as inactive; ? = inconclusive; / = no result shown; [ ] = another dose, or the depositor's remark. Calls follow the shape of the dose curve; as a rule, active = well fitted curve in the direction sought with a large enough effect; inconclusive = small, poorly fitted or top-dose-only effect, or another doubt; inactive = no such curve, though single readings can be large; an effect the other way counts as inactive or inconclusive. % is scaled to controls: 0 for no effect and ±100 for the full control effect; potency is read from the fitted curve at half-maximal effect.

SMILES | RORg inh | ALOX12 inh | Gal4-VP16 FLuc | DT40 TDP1 no CPT | ELG1 DNA repair | DT40 TDP1 CPT
O=C(NC1CCCCC1)[C@@H]1C[C@@H](O)CN1C1CCN(C(=O)c2ccco2)CC1 | / | 44.0% | / | / | / | /
CCOc1ccccc1CN1CCCN(Cc2ccncc2)C(c2ccccc2)CC(=O)NCC1 (stereo not drawn) | / | 62.8% | / | / | / | /
CCc1nnc(NC(=O)c2cc(-c3ccccc3)nc3ccccc23)s1 | / | 8.9% | / | / | / | /
COc1c(CNCC(O)COc2ccccc2)c(C(C)C)nn1C (stereo not drawn) | / | 0.4% | / | / | / | /
Cc1ccccc1OCc1n[nH]c(=S)n1-c1ccccc1 | 2.51µM* | -22.6% | 8.91µM* | 8.3% | -29.4% | 2.3%
O=[N+]([O-])c1ccc(COc2cccc(CN3CCOCC3)c2)cc1 | / | 0.5% | / | 23.1µM* | / | 18.4µM*
CC(=O)c1ccc(N2CCN(C(C(=O)O)c3c[nH]c4cc(NC(=O)C(C)C)ccc34)CC2)cc1 (stereo not drawn) | / | -25.3% | / | / | / | /
CC(=O)NC(=S)NNC(=O)CCc1ccccc1 | 34.4% | -19.8% | -6.0% | ? | -16.6% | ?
Cc1ccc(NC(=O)C(=O)NCC2CCCN2S(=O)(=O)c2cccs2)c(C)c1 (stereo not drawn) | / | 20.3% | / | ? | -13.6% | 18.4µM*
CCOC(=O)c1c(S(=O)(=O)N2CCCCC2C)c(C)n(C)c1C (stereo not drawn) | -7.3% | 13.0% | -5.1% | 10.3µM* | -0.3% | ?
Cc1ccc(NC(=O)Cn2c(=O)oc3cc(S(=O)(=O)N4CCCC4)ccc32)cc1F | / | -16.8% | / | -20.2% | / | -20.7%
O=C(N/N=C/c1ccco1)c1cc(-c2ccccc2)nc2ccccc12 | 7.08µM* | -0.1% | 10µM* | 4.11µM* | ? | ?
Cc1ccc(NC(=O)c2ccc(NC(=O)c3ccccc3)cc2)cc1C | 15.2% | -8.6% | 25.7% | ? | ? | 13µM*
Cc1oc2cc(OCC(=O)NC(C)c3ccco3)ccc2c(=O)c1Oc1ccccc1 (stereo not drawn) | / | -7.2% | / | / | / | /
C=CCn1c(CCC(O)COCCCCC)n[nH]c1=S (stereo not drawn) | ? | ? | -7.0% | -15.7% | 8.0% | -7.7%
CC(C)(Oc1nn(Cc2cccc(Cl)c2)c2ccccc12)C(=O)NCc1ccncc1 | / | -2.1%[176 µM] | / | / | / | /
O=C(COc1ccc2ccc(=O)oc2c1)NC(=O)NC1CCCCC1 | / | -18.3% | / | / | / | /
O=C(CCn1nc(-c2ccc(Cl)cc2)c2ccccc2c1=O)NC1CCCCC1 | / | -8.9% | / | / | / | /
O=C(Nc1nnc(-c2ccccc2)o1)c1cccc(N2C(=O)CCC2=O)c1 | 2.51µM* | 14.2% | 4.47µM* | ? | 16.0% | ?
Cc1nn(Cc2cccc(C(=O)Nc3ccn(Cc4c(F)c(F)cc(F)c4F)n3)c2)c(C)c1[N+](=O)[O-] | -5.0% | -0.9% | -10.4% | ? | 20.6µM* | ?
O=C1CNC(=S)N1CCc1ccc(Cl)cc1 | -31.2% | 140.5% | 1.6% | 16.4µM* | 2.4% | 26.0%
CCCNC(=O)C1COC2(CCN(C(=O)c3ccccc3Cl)CC2)N1C(=O)c1ccc(OC)cc1 (stereo not drawn) | / | 40.4% | / | / | / | /
O=C(C[C@@H]1C/C=C\CCC(=O)OC[C@H](Cc2ccccc2)NC1=O)N[C@@H](CO)Cc1ccccc1 | / | -7.0% | / | ? | 11.1% | ?
COc1ccc(-n2c(Cc3cccn3C)nnc2SCC(=O)Nc2ccc(C)c(Cl)c2)cc1 | ? | 286.1% | 11.2µM* | ? | ? | ?
Oc1ccc(/C=N\Nc2nncc(-c3ccccc3)n2)cc1 | -26.9% | 5.9% | ? | ? | 14.3% | ?
SMILES | RORg inh | ALOX12 inh | Gal4-VP16 FLuc | DT40 TDP1 no CPT | ELG1 DNA repair | DT40 TDP1 CPT
CCN1c2ccccc2-c2nc3ccccc3n2C1c1cccs1 (stereo not drawn) | 12.6µM* | 1.4% | ? | 13µM* | -19.2% | 23.1µM*
CCOC(=O)c1c(NC(=O)CN2C(=O)NC(C)(c3ccc(Cl)cc3)C2=O)sc(C(=O)NC)c1C (stereo not drawn) | 39.1% | -19.7% | -23.0% | 11.6µM* | 18.4µM* | 23.1µM*
O=C(C1CCCN(Cc2cccc3ccccc23)C1)N1CCCCC1 (stereo not drawn) | / | 0.447µM* | / | / | / | /
CCN(CC)S(=O)(=O)c1cc(C(=O)Nc2ncn(Cc3ccccc3C)n2)c(Cl)cc1Cl | / | 53.4% | / | / | / | /
NC(=O)c1cccc(Nc2nc(C(N)COCc3ccccc3)cs2)n1 (stereo not drawn) | / | 8.8% | / | ? | / | 18.4µM*
Cc1ccc(CNc2ncnc3c2c(-c2ccccc2)cn3-c2cccc(Cl)c2)cc1 | / | -31.3% | / | 18.4µM* | / | ?
COc1cc2c(cc1NC(=O)c1cc(-c3ccncc3)nc3ccc(C)cc13)oc1ccccc12 | 1.2% | -12.5% | -8.6%[0.365 µM] | ? | -4.3% | 23.1µM*
COc1ccc(OC)c(Nc2nc(N)nc(CCl)n2)c1 | -33.2% | 0.0% | ? | 18.4µM* | ? | 11.6µM*
Cc1cc(C(=O)N2C[C@@H]3CCCN4CCC[C@@H]([C@H]34)[C@H]2CCCC(=O)N2CCOCC2)nn1C | / | 12.8% | / | / | / | /
C=CCOc1ccc(CNn2cn[nH]c2=S)cc1OC | -27.1% | 8.7% | 9.0% | -17.9% | 26.2% | -2.3%
CCSc1nc(C(C)(C)C)cc(C(F)(F)F)c1C#N | / | 0.6% | / | / | / | /
COC(=O)CCC/C=C1/SCC(NC(=O)c2ccccc2)C1O (stereo not drawn) | -4.3% | -13.6% | -3.4% | -5.0% | / | -5.5%
Cc1c(NC(=S)N/N=C/C=C/c2ccc([N+](=O)[O-])cc2)c(=O)n(-c2ccccc2)n1C | 3.16µM* | ? | 11.2µM* | ? | -22.5% | -15.3%
Cc1ccc2nc(NC(=O)c3ccc(Cl)s3)sc2c1 | -32.4% | 0.7% | ? | ? | ? | 20.6µM*
OCC1OC(n2cnc3c(N4CCCCC4)ncnc32)C(O)C1O (stereo not drawn) | / | -1.6% | / | -8.6% | / | -16.8%
CC1CCN(S(=O)(=O)c2ccc3ncn(CC(=O)N(C)Cc4ccccc4)c(=O)c3c2)CC1 | ? | ? | -6.9% | -10.6% | -12.1% | -21.5%
CCc1ccccc1N(C)S(=O)(=O)c1ccc2[nH]cc(C(=O)N3CCc4ccccc43)c(=O)c2c1 | -12.7% | -15.7% | -10.1% | 18.4µM* | ? | ?
COc1cnn(-c2ccccc2)c(=O)c1SCc1ccc(Cl)cc1Cl | ? | ? | -23.2% | 20.6µM* | -4.6% | 29.1µM*
Cn1c(=O)c2cc(NC(=O)NCc3ccccc3)ccc2n1C/C=C/c1ccccc1 | / | ? | / | 7.31µM* | / | 7.31µM*
CCOC(=O)c1cnc2ccc(OC)cc2c1NCc1ccccc1 | ? | 0.2% | ? | ? | -28.8% | ?
CCN1CCN(c2ncc3c(n2)CCN(Cc2cc(Br)cs2)C3)CC1 | / | 11.2µM* | / | 20.6µM* | / | 18.4µM*

Screening data deposited in PubChem BioAssay by National Center for Advancing Translational Sciences (NCATS).
